# Sampled rows, rich in hits. Any-hit rate of the full collection: about 12%.
# G9a block: G9a (human) methyltransferase inhibition; Q96KQ7; G9a H3K9 monomethylation, AlphaScreen, 2 h; Potency, µM (top dose mostly 102 µM), inactives show top-dose activity, negative = inhibition, actives largely listed as inhibitors; 350,000 compounds, 8.8% hits; AID 504332; further: potency means the concentration at half of the fitted maximal effect; on the % scale 0 is the no-effect control and ±100 the full control effect; nearly all actives have a fitted effect of over 75% in size
#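 Chemiluminescent proximity detection of H3K9 monomethylation, read after 10 min bead incubation in the dark. Reaction: 20 nM G9a, 500 nM biotin-H3K9 peptide, 20 uM SAM cofactor, 2 h, room temperature, following 15 min enzyme-compound preincubation.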
# PI5P4Ka inh: inhibitors of human PI5P4K alpha; P48426; 330,000 compounds, 1.2% hits; max response, %; PI5P4Kalpha enzyme, ADP-Glo luminescence, 60 min; hits give low values; active means max response of -50% or lower; inconclusive means between -30% and -50%; inactive means -30% or higher; further: value at the top dose of about 77 µM; on the % scale 0 is the no-effect control and ±100 the full control effect
#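 Quantitative HTS of the MLSMR library against PI5P4Kalpha with substrate. ATP added last at 5 microM final; room temperature, 60 minutes. Remaining ATP depleted, ADP converted and read as luminescence.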
# PLK1 PBD block: PLK1 (human) polo-box domain binding inhibition; 360,000 compounds, 2.8% hits; Plk1 PBD binding of FITC phosphopeptide, fluorescence polarization; P53350; Potency, µM, inactives show max response, negative = inhibition, usual class: inhibitors; further: potency means the concentration at half of the fitted maximal effect; series mostly up to about 57 µM; on the % scale 0 is the no-effect control and ±100 the full control effect; nearly all actives have a fitted effect of over 65% in size
# Target sequence (P53350 whole entry, looked up, the tested form may be a part): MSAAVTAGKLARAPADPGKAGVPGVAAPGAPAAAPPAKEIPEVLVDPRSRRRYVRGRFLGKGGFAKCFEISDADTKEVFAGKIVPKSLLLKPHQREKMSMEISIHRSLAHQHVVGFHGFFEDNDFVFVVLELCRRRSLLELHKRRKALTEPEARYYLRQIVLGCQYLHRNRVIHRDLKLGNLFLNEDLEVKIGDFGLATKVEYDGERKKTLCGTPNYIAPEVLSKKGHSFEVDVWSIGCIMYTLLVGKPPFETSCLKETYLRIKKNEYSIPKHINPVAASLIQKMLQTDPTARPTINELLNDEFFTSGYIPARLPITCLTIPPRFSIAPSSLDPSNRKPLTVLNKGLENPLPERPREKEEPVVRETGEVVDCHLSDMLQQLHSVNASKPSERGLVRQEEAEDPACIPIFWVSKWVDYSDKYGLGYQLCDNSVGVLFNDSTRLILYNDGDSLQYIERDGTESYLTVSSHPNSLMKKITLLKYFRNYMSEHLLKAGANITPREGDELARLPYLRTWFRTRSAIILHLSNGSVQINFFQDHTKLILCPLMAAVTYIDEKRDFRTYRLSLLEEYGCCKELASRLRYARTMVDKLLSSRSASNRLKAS
# JMJD2A Tudor: JMJD2A Tudor domain (human) inhibition; AlphaScreen JMJD2A-Tudor / H3K4me3 peptide binding; Potency, µM (series often up to 114 µM), for inactives: top-dose activity change, negative = inhibition, actives largely listed as inhibitors; 390,000 compounds, 4.4% hits; further: potency means the concentration at half of the fitted maximal effect; on the % scale 0 is the no-effect control and ±100 the full control effect; nearly all actives have a fitted effect of over 50% in size
# HP1b binding inh: blocks HP1-beta chromodomain binding to methylated histone tails; Potency, µM (titrated, usually from 114 µM), inactives show at the highest dose activity change, negative = inhibition, most hits filed as inhibitors; 390,000 compounds, 0.56% hits; P83916; AlphaScreen HP1-beta / biotin-H3K9me3 peptide binding; AID 540317; further: potency means the concentration at half of the fitted maximal effect; nearly all actives have a fitted effect of over 70% in size
# Target sequence (P83916 whole entry, looked up): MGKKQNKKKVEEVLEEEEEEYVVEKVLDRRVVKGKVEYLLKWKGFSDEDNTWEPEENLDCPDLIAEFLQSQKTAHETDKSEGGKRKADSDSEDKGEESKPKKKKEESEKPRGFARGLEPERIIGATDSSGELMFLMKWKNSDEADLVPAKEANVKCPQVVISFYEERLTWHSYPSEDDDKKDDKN
#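 AlphaScreen: HP1-beta (50 nM) preformed 30 min with biotin-H3(1-18)K9me3 peptide (50 nM) in PBS pH 7.4, 0.01% Tween-20. Compound added for 30 min at RT, then streptavidin donor/nickel chelate acceptor beads (10 ug/mL) for 30 min.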
# BAZ2B inh: BAZ2B (human) inhibition. Q9UIF8. AlphaScreen BAZ2B-H3K14Ac peptide displacement. 360,000 compounds, 4.4% hits. Potency, µM (top dose mostly 114 µM), for inactives: at the highest dose activity change, negative = inhibition, most hits filed as inhibitors; further: potency means the concentration at half of the fitted maximal effect; on the % scale 0 is the no-effect control and ±100 the full control effect; nearly all actives have a fitted effect of over 60% in size
#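 AlphaScreen luminescence quantifies BAZ2B engagement of H3K14Ac peptide; the protein and biotinylated peptide are both at 50 nM final, buffer PBS pH 7.4 with 0.01% Tween-20, all steps at room temperature.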
# * marks the source's active call; other numbers are inactive results; ? = inconclusive; . = not tested or not shown; ! = not confirmed by another sample; [ ] = remark or other dose. Unless noted, the call rests on the fitted dose curve; in most records, active means well fitted curve in the direction sought with a large enough effect; inconclusive means small, poorly fitted or top-dose-only effect, or another doubt; inactive means no such curve, though single readings can be large; an effect the other way counts as inactive or inconclusive.
SMILES,G9a block,PI5P4Ka inh,PLK1 PBD block,JMJD2A Tudor,HP1b binding inh,BAZ2B inh
Cc1ccc(OCC(=O)N2CCN(C(=O)c3ccc([N+](=O)[O-])cc3)CC2)cc1,50.1µM*,-3.7,-9.3%,-6.6%,13.8%,-7.0%
COCCN=c1scc(-c2cc(OC)c(OC)c(OC)c2)n1/N=C/c1c(C)[nH]c2ccccc12,?,1.5,28.3%,20µM*,?,11.2µM*
CN(C)c1nc(NCc2ccccc2)nc(N/N=C/c2ccc(Br)cc2)n1,2.0%,1.2,-5.4%,-13.6%,25.7%,-21.7%
O=C(Cn1nnc2ccccc2c1=O)N[C@@H](Cc1c[nH]c2ccccc12)C(=O)O,-12.5%[59 µM],-4.2,-1.5%,-15.2%,14.9%,-0.6%
COc1ccc(-c2ccc3ncnc(NCC4CCCO4)c3c2)cc1OC (centres undefined),.,.,.,-34.8%,.,.
Fc1ccc(C2Nc3cccc4cccc(c34)N2)cc1,-36.8%[2.33 µM],-19.6,?,?,?,?
COc1cc2c(cc1OC)C(c1cc([N+](=O)[O-])ccc1O)NCC2 (centres undefined),.,-2.5,1.1%,-5.4%,47.4%,-27.8%
CC(=O)Nc1ccc(NC(=O)C2CC(=O)N(Cc3ccccc3)C2)cc1 (centres undefined),31.3%[59 µM],3.3,1.1%,-3.4%,32.8%,-10.7%
O=C(OCC(=O)c1c[nH]c2ccccc12)c1ccc([N+](=O)[O-])s1,44.7µM*,-1.5,-21.9%,?,?,?
O=C(Nc1nnc(S(=O)(=O)N2CCCCCC2)s1)c1ccccc1Cl,10µM*!,-8.6,-10.1%,?,49.9%,?
CCN1CCOC(CC(=O)Nc2cccc([N+](=O)[O-])c2)C1=O (centres undefined),7.94µM*,-2.8,-9.2%,-1.8%,16.1%,-29.5%
COc1cccc(O)c1CN1CCC(C(=O)Nc2ccc(Oc3cccnc3)cc2)CC1,32.4%,6.1,1.0%,-22.1%,8.1%,5.3%
O=C1CN(N=Cc2ccco2)C(=O)N1,.,-1.0,3.6%,-4.8%,53.8%,.
COc1ccc(CN2CCC(C(=O)Nc3ccc(Oc4cccnc4)cc3)CC2)cc1,35.5µM*,1.6,-8.0%,-16.0%,4.1%,-28.3%
O=C(Oc1c(CN2CCOCC2)cc(Cl)c2cccnc12)c1ccccc1Br,-7.1%,0.4,-2.0%,39.8µM*,18.4%,20µM*
O=C(C[C@@H]1C/C=C\C[C@H](Cc2ccc(F)cc2)C(=O)OC[C@@H](c2ccccc2)NC1=O)NCCO,.,-3.0,-9.1%,-7.7%,25.8%,.
COc1cccc(C2/C(=C(\O)c3ccc4c(c3)OCCO4)C(=O)C(=O)N2CCCN2CCOCC2)c1OC (centres undefined),3.55µM*,-2.7,-2.4%,-2.1%,54.5%,-3.0%
CCN1CCN(C(=S)c2ccc(Cl)c(Cl)c2)CC1,2.51µM*,-5.6,10.6µM*,-32.3%,-29.9%,-33.5%
Cc1ccc(C)c(S(=O)(=O)N2CCN(C(=O)Cc3ccc(S(=O)(=O)N4CCOCC4)s3)CC2)c1,-8.9%[2.33 µM],5.3,-4.6%,-13.8%,23.4%,11.6%
O=S(=O)(CCc1ccncc1)Cc1ccc2c3c(cccc13)CC2,50.1µM*,-10.5,0.5%,-4.2%,24.9%,-3.3%
O=C(NC(=S)Nc1ccc(N2CCOCC2)cc1)c1cccs1,.,-4.3,-2.7%,?,-11.3%,?
COc1cc(C2C(c3ccccc3)C(c3cc(OC)cc(=O)o3)C2c2ccccc2)oc(=O)c1 (centres undefined),.,2.4,-13.5%,-17.0%,8.5%,.
O=C(N/N=C/c1ccc(Sc2ccccn2)o1)c1cc2ccccc2cc1O,-11.3%[59 µM],-67.1*,-18.1%,-32.6%,-3.5%,-6.6%
CC1CCN(C(=O)C2CCN(CCCc3ccccc3)CC2)CC1,14.1µM*,.,.,.,.,?
CCCCn1c(N)c(N(CCC(C)C)C(=O)CSc2nncn2-c2ccccc2)c(=O)[nH]c1=O,7.94µM*,-2.6,3.0%,-2.3%,30.5%,?
SMILES,G9a block,PI5P4Ka inh,PLK1 PBD block,JMJD2A Tudor,HP1b binding inh,BAZ2B inh
COC(=O)c1ccc(/C=N/Nc2nc(-c3ccc(Cl)cc3Cl)cs2)cc1,50.1µM*,.,.,.,.,-36.4%
CC1=NN(c2ccc(Cl)c(C(=O)O)c2)C(=O)C1,50.1µM*,-17.4,-29.4%,56.2µM*,-37.8%,-25.7%
Cc1cc(C(=O)Nc2c(C)nc3ccccn3c2=O)ccc1[N+](=O)[O-],20.4%[59 µM],.,.,-27.6%,3.6%[57 µM],1.5%
O=C(NC(Cc1nn[nH]n1)C(=O)OCc1ccccc1)OCc1ccccc1 (centres undefined),.,0.0,-8.8%,.,.,.
Cc1nc2ccn(Cc3cccs3)c(=O)c2cc1C(=O)N1CCN(c2ccccc2F)CC1,10.6%[59 µM],.,.,-28.3%,6.6%,?
C(=NN=C1c2ccccc2-c2ccccc21)c1ccc2c(c1)OCO2,.,27.7,-3.3%,20µM*,50.1µM*,.
CN(C(=O)CSc1nc(-c2ccc(C(C)(C)C)cc2)c(C#N)c(=O)[nH]1)C1CCCCC1,44.7µM*,?,?,-16.5%,25.2%,-26.7%[57.1 µM]
COc1ccc(C(=O)CCC(=O)Nc2ccc(N3CCCCC3)cc2)cc1OC,44.7µM*,5.4,-5.8%,?,?,35.5µM*
CCN1CCN(C(=O)Cn2ncc3c4ccccc4n(Cc4c(C)cc(C)cc4C)c3c2=O)CC1,-29.7%[59 µM],.,.,-30.9%,9.7%,?
Cc1ccc(OCC(=O)N/N=C/C=C/c2ccco2)cc1C,39.8µM*,?,-6.6%,-33.8%,-19.4%,?
C=CCn1c(CCNC(=O)c2cccs2)nnc1SCC(=O)c1cccc([N+](=O)[O-])c1,5.5%[59 µM],.,-26.3%,-11.5%,12.1%,-10.5%
Cc1cccc(C(=O)Nc2ccc(N3CCN(c4ccc(F)cc4)CC3)c(C(=O)O)c2)c1,5.6%[59 µM],.,.,?,16.6%,-3.7%
COC(=O)C(C)n1cnc2c(nnn2-c2ccccc2)c1=O (centres undefined),89.1µM*,-2.7,-4.9%,-3.4%,31.6%,-4.6%
Cc1cc(=O)c(C(=O)O)cn1Nc1ccc(F)cc1,?,-1.1,-5.4%,50.1µM*,-10.6%,?
COc1cccc(/C=C2\SC(=S)N(N3CCOCC3)C2=O)c1OC,?,11.1,-3.0%,?,?,17.8µM*
CCOc1ccc(CCNC(=O)CCS(=O)(=O)c2ccc(Cl)cc2)cc1OCC,73.2%,3.2,?,-1.4%,22.2%,-3.4%
Cc1cccc(-c2nnc(SCC(=O)NC3CCCCC3)o2)c1,-4.1%[59 µM],.,.,3.4%,34.7%,0.9%
O=C1Nc2ccccc2C1(O)C/C(=N/O)c1ccccc1 (centres undefined),-5.4%,-11.3,26.7µM*,20µM*,-16.0%,-10.9%
Cc1ccc(CNC(=O)c2cccc(Nc3nc4ccccc4n4nnnc34)c2)cc1,?,.,.,-8.2%,21.8%,-4.1%
COC(CN(C(=O)CCl)C(C(=O)NC1CCCCC1)c1ccc(Cl)cc1)OC (centres undefined),-5.9%[59 µM],2.9,-9.4%,-8.5%,22.2%,9.5%
O=C(NC(=S)N1CCN(C/C=C/c2ccccc2)CC1)c1ccco1,44.7µM*,-2.7,-8.4%,-20.5%,10.2%,-34.1%
CCOc1cc(C(=O)Nc2ccc(-c3nnc4n3CCCCC4)cc2)cc(OCC)c1OCC,-19.6%[59 µM],.,.,-19.1%,12.7%,-8.3%
